Sampled rows, rich in hits. Any-hit rate of the full collection: about 6.5%.
MARV entry inh: inhibitors of Marburg virus binding or cell entry. hit rate 1.8% among 300,000. Potency, µM (highest dose often 37.8 µM), for the others: at the top dose activity change, negative = inhibition, usual class: inhibitors. Marburg virus pseudotyped entry inhibition, cell reporter; calls by dose curve; tested in HEK293 cells; further: potency means the concentration at half of the fitted maximal effect
HCMV inh: human cytomegalovirus inhibition; HFF cells, HCMV-luciferase reporter, 72 h; hits give low values; activity change, negative = inhibition, % at 57.5 µM; hit rate 4.5% among 410,000; AID 1259415; in the data active means activity change below about -60%; inconclusive means no clear call, values can overlap the other calls; inactive means above about -39%
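HFF cells seeded 16 h at 37C, treated with compounds, infected with luciferase-reporter HCMV at MOI 1 PFU/cell; luciferase read at 72 h post infection, normalized to buffer-only and Salinomycin controls.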
Vaccinia mCherry: vaccinia inhibition (mCherry reporter). Vaccinia virus mCherry reporter infection, fluorescence. Potency, µM (series often up to 36.5 µM), without a hit: at the top dose activity change, negative = inhibition, hits mostly inhibitors. hit rate 0.63% among 310,000; calls by dose curve; tested in A549 cells; further: potency means the concentration at half of the fitted maximal effect; nearly all actives have a fitted effect of over 35% in size
VACV Venus inh: vaccinia inhibition (Venus reporter); Vaccinia virus Venus reporter expression, fluorescence; Potency, µM (titrated, usually from 36.5 µM), for inactives: at the highest dose activity change, negative = inhibition, most hits filed as inhibitors; hit rate 0.46% among 330,000; AID 720580; calls by dose curve; tested in A549 cells; further: potency means the concentration at half of the fitted maximal effect; nearly all actives have a fitted effect of over 30% in size
LASV entry inh: Lassa virus entry inhibition; Lassa virus pseudotype entry inhibition, cell reporter; Potency, µM (highest dose often 37.9 µM), for the others: at the highest dose activity change, negative = inhibition, hits mostly inhibitors; hit rate 1.2% among 300,000; AID 540256; calls by dose curve; tested in HEK293 cells; further: potency means the concentration at half of the fitted maximal effect; nearly all actives have a fitted effect of over 50% in size
FMDV antiviral: blocks foot and mouth disease virus | hit rate 1.2% among 410,000 | AID 1159524 | FMDV antiviral cell-based qHTS | Potency, µM (series often up to 57.9 µM), for the others: top-dose activity change, negative = inhibition, actives largely listed as inhibitors; calls by dose curve; tested in HEK293T cells; further: read-out not given here; potency means the concentration at half of the fitted maximal effect; nearly all actives have a fitted effect of over 45% in size
Active calls of the source: *; i = inactive; ? = inconclusive; · = not tested or not shown; [ ] = another dose, or the depositor's remark. On the % scale 0 is the no-effect control and ±100 the full control effect.

SMILES	MARV entry inh	HCMV inh	Vaccinia mCherry	VACV Venus inh	LASV entry inh	FMDV antiviral
CC(C)Cn1c(N)c(C(=O)CSc2ccc3c(c2)OCCO3)c(=O)n(C)c1=O	?	-94.3*	·	·	?	11.2µM*
Cc1nc2cc(NC(=O)Nc3ccc(N4CCOCC4)cc3)ccc2n1C	6.5%	-63.4*	-1.7%	-4.2%	1.3%	-3.1%
O=C(Oc1ccc(C(=S)N2CCOCC2)cc1)c1ccc([N+](=O)[O-])cc1[N+](=O)[O-]	·	4.8	·	·	·	-10.5%
Fc1cc(F)c(-c2nc3ccccc3nc2-c2ccccc2)c(F)c1	·	-11.9	·	·	·	·
COc1cccc(/C=C/C(=O)c2ccc(NS(=O)(=O)c3ccc(C)cc3)cc2)c1	?	-69.9*	?	?	?	-24.3%
Cc1c(CC(=O)NCc2ccccc2)c(=O)oc2c(C)c(O)ccc12	?	-23.4	-21.6%	-12.0%	?	-6.8%
CCOc1ccc2nc(C)cc(Nc3cccc([N+](=O)[O-])c3)c2c1	?	-97.0*	11.2µM*	?	?	-19.4%
COc1ccccc1C=NN=C(NN=Cc1ccccc1OC)NN=Cc1ccccc1OC	?	25.9	?	?	12.6µM*	?
Cc1oc2c(cc(NS(=O)(=O)c3ccc(C(C)C)cc3)c3ccccc32)c1C(=O)OCc1ccccc1	3.8%[46.1 µM]	61.9	-14.9%	-15.4%	4.3%[46.1 µM]	13.7%
O=[N+]([O-])c1ccc2c(c1)C(=Nc1ccccc1)c1ccccc1-2	?	-92.3*	-21.5%	-11.1%	?	-6.1%
O=c1c2ccc(Cl)cc2nc(-c2ccc([N+](=O)[O-])cc2)n1O	?	-97.9*	i	-25.0%	?	-17.4%
CCOC(=O)C1(CCOc2ccccc2)CCN(Cc2cccn2-c2cccnc2)CC1	?	-72.4*	-0.6%	-20.0%	?	-26.0%
CCn1c(SCC(=O)N/N=C/c2ccc(C)s2)nc2ccccc21	2.59µM*	2.9	?	-21.8%	-18.5%	7.8%
CC(C)c1nn2c(=O)cc(COC(=O)c3cccc(NC(=O)c4ccccc4F)c3)nc2s1	·	44.4	-0.5%	-18.3%	-0.3%[46.1 µM]	-5.6%
COc1cc2c(NC3CCN(C)CC3)nc(N3CCCN(C)CC3)nc2cc1OCCCN(C)C	·	·	-24.2%	?	·	·
CCN(CC)c1ccc(/C=C/c2ccc3ccccc3n2)cc1	·	·	i	i	·	·
CCCCCCn1c(N2CCCC2)nc2c1c(=O)n(C)c(=O)n2C	?	-22.2	-1.3%	-25.7%	-19.4%	28.2µM*
C/C(=N\NC(=O)C(c1ccccc1)c1ccccc1)c1ccc(O)cc1	·	21.6	·	·	·	-23.2%
Cc1nc2ccccc2nc1-c1csc(-c2ccccc2)n1	·	·	-19.8%	-17.0%	·	·
CCOc1ccc2[nH]c(=O)c(CN(Cc3nnnn3Cc3ccco3)C3CCCCC3)cc2c1	10µM*	-2.8	·	-17.9%	?	-22.8%
COc1ccc(C(c2c(C)[nH]n(C(N)=S)c2=O)C(C#N)C#N)cc1 (stereo not given)	-18.0%	12.3	-14.4%	-6.4%	0.0%	25.1µM*
COc1ccc(NC(=O)C(c2ccccn2)N(C(C)=O)c2ccc(C)cc2)cc1 (stereo not given)	-1.5%	93.1	i	-5.3%	-9.6%	17.8%
CC1CCC/C(=C\c2ccc(O)cc2)C1=O (stereo not given)	·	-35.3	·	·	·	81.2%
Cc1nc(NC(=O)/C=C/c2ccc(Cl)cc2Cl)sc1C(=O)N(C)C	?	-61.1*	i	-6.3%	14.5%	-4.0%
CCc1nn(CC(=O)NCCCN(Cc2ccccc2)C(C)C)c(=O)c2cc3sccc3n12	?	-63.5*	-14.9%	-9.4%	-15.9%	5.7%
SMILES	MARV entry inh	HCMV inh	Vaccinia mCherry	VACV Venus inh	LASV entry inh	FMDV antiviral
Cc1ccc2oc(-c3cccc(N)c3)nc2c1	12.6µM*	155.2	-21.7%	-16.1%	?	-34.2%
COc1ccc(C2=NNC(=Nc3cc(S(=O)(=O)N(C)C)ccc3C)SC2)c(OC)c1	·	-97.5*	·	·	·	?
O=C(CCCn1c(=O)c2cccn2c2ccc(F)cc21)NCc1ccc(Cl)cc1	·	-13.4	-5.3%	-3.6%	-4.6%[46.1 µM]	-9.4%
COc1ccc(-c2cc(C)no2)cc1S(=O)(=O)N1CCN(c2ccccc2F)CC1	·	?	i	?	?	?
CCCCn1nc(C(=O)NC2CCCCCC2)c2ccccc2c1=O	?	-24.8	i	0.7%	-20.9%	2.6%
COc1ccc(/C=N/NC(=O)c2cc3c(OC)ccc(OC)c3[nH]2)cc1O	?	?	7.08µM*	?	?	-0.9%
Cc1cccc(C(=O)N[C@H](C(=O)Nc2nnc(C3CC3)s2)C(C)C)c1	19.7%	-19.0	-14.1%	-13.7%	8.4%	0.0%
CC(C)[C@H]1COCCS(=O)(=O)N1Cc1ccccc1F	·	16.4	?	1µM*	·	-9.3%
CN(C)CCNC(=O)c1cccc2nc3cccc(F)c3nc12	?	-98.8*	?	3.16µM*	-9.3%	-22.1%
COc1ccc(N(CC(=O)Nc2cc(C)on2)S(=O)(=O)c2cc(C)ccc2C)cc1	?	-91.0*	·	·	-26.4%	41.5%
Oc1c(CN2CCCCC2)ccc2cccnc12	?	-73.5*	8.91µM*	?	-15.2%[46.1 µM]	-25.6%
O=[S+]([O-])([O-])c1ccc2c(c1)cc([S+](=O)([O-])[O-])c1nn(-c3ccc(/C=C/c4ccc(-n5nc6c([S+](=O)([O-])[O-])cc7cc([S+](=O)([O-])[O-])ccc7c6n5)cc4[S+](=O)([O-])[O-])c([S+](=O)([O-])[O-])c3)nc12	·	·	-18.4%	-13.8%	·	·
O=C(/C=C/c1ccccc1)NCCC1=CCCCC1	?	-9.9	i	-12.5%	-2.4%	28.7%
CCCCCCCN(C(=O)CCl)c1cccc(C)c1	3.3%	-86.4*	-18.2%	-9.7%	8.3%	28.2µM*
O=C(Nc1ccccc1)N1CCN(c2ccccc2)CC1	21.3%	-25.6	-13.4%	-13.4%	?	39.4%
CCCCCC(=O)N1C[C@@H](O)[C@H](n2cc(-c3ccc(F)cc3)nn2)C[C@H]1c1ccccc1	·	·	·	·	-6.9%[46.1 µM]	·
CN(C)c1ccc(/C=C2/SC(=O)N(CCN=C3NS(=O)(=O)c4ccccc43)C2=O)cc1	19.8%	24.0	?	-13.7%	-24.5%	29.3%
COc1ccc(NC(=O)CN2CCN(Cc3ccc(F)cc3)S2(=O)=O)cc1Cl	·	-12.5	-18.0%	-13.0%	-11.6%[46.1 µM]	-24.1%
C[C@H](c1ccccc1)N1C[C@@H](COCc2ccccc2)Oc2cc(N3CC[C@H](O)C3)ccc2S1(=O)=O	·	-76.2*	i	-4.9%	·	8.9%
CCOc1ccccc1NC(=S)/C(=C(\[O-])c1ccc2c(c1)OCCO2)[n+]1ccc(CC)cc1	7.3µM*	26.4	·	·	11.6%	1.8%
COc1cc(OC)c(C2=Nc3ccc(Br)cc3C(c3ccccc3)N2CC(=O)NN)cc1OC (stereo not given)	·	-67.6*	·	·	·	-11.3%
CC1=C(C(=O)OCc2ccc3c(c2)OCO3)C(c2ccc(Cl)cc2)NC(=O)N1 (stereo not given)	2.06µM*	-85.7*	?	?	?	·
CCCOc1cccc(C2c3c(-c4ccccc4O)n[nH]c3C(=O)N2Cc2ccco2)c1 (stereo not given)	?	-71.9*	-16.2%[7.34 µM]	-13.0%[7.34 µM]	?	-19.7%
Cc1ccc(CSc2nnc(-c3ccc(NC(=O)CCc4ccccc4)cc3)n2C)cc1	·	·	-10.1%	-9.1%	·	·
CC(=O)Nc1ccc(/C=C/c2ccnc3ccccc23)cc1[N+](=O)[O-]	·	·	i	-14.2%	·	·
COc1cc(OC)cc(C(=O)N2CC(=O)Nc3ccc(Cl)cc3C2c2ccccc2)c1 (stereo not given)	16.3%[46.1 µM]	-6.0	-18.7%	-17.1%	4.2%[46.1 µM]	-1.6%

High-throughput results (PubChem BioAssay)
